From PubChem BioAssay (NCI)
The panel holds about 79,000 compounds, 15% with a hit somewhere; the sample as a whole holds those more often. No stated cut-off is given here; in the data, active means growth inhibition above about 70%; inactive means the rest.

Columns and labels:
[1] = NCI Yeast Anticancer Drug Screen. Data for the rad50 strain (AID 155);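 further: 0% = growth of vehicle-only cultures of the same strain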; details: S. cerevisiae rad50 strain growth inhibition; at 50.0 µM; stronger effect = higher value
Procedure, shortened: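 A DNA repair-deficient yeast mutant serves as the test organism; compound-induced growth inhibition is calculated against vehicle-treated cells.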

[2] = NCI Yeast Anticancer Drug Screen. Data for the mec2-1 strain (AID 157); details: S. cerevisiae mec2-1 strain, at 50.0 µM, stronger effect = higher value
Procedure, shortened: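 Mutant yeast (mec2-1) grown with compound; growth inhibition relative to vehicle control reported.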

[3] = NCI Yeast Anticancer Drug Screen. Data for the sgs1 mgt1 strain (AID 161);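 further: 0% = growth of cultures given vehicle only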; details: S. cerevisiae sgs1 mgt1 strain, at 50.0 µM, stronger effect = higher value
Procedure, shortened: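 This yeast growth screen uses a strain with defined DNA-repair lesions; compound-treated growth is compared with vehicle-treated growth.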

[4] = NCI Yeast Anticancer Drug Screen. Data for the cln2 rad14 strain (AID 165);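 further: 0% = growth equal to vehicle treated cultures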; details: S. cerevisiae cln2 rad14 strain, at 50.0 µM, stronger effect = higher value
Procedure, shortened: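 Readout is yeast growth inhibition versus vehicle-treated controls, using a strain with cln2 and rad14 alterations exposed to compound.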

[5] = NCI Yeast Anticancer Drug Screen. Data for the bub3 strain (AID 167); details: S. cerevisiae bub3 mutant strain, at 50.0 µM, stronger effect = higher value
Procedure, shortened: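 Inhibition values come from growth of compound-treated mutant yeast normalised to vehicle-treated controls.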

[6] = NCI Yeast Anticancer Drug Screen. Data for the mlh1 rad18 strain (AID 175); details: S. cerevisiae mlh1 rad18 strain growth inhibition; at 50.0 µM; stronger effect = higher value
Procedure, shortened: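 Genetically defined yeast (DNA repair-deficient) exposed to compounds; growth inhibition determined relative to vehicle.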

Measured: growth inhibition

N#Cc1ccccc1Br
inactive: [1] 21.4% | [2] -19.8% | [3] 21.1% | [4] 11.8% | [5] 11.8% | [6] 29.8%

CCSc1cc2c(cc1O)CC[C@@H]1[C@@H]2CC[C@]2(C)[C@@H](O)CC[C@@H]12
inactive: [1] -6.6% | [2] -18.1% | [3] -6.95% | [4] -7.5% | [5] 22.4% | [6] -27.6%

O=C1Nc2ccccc2C12CCNC2Cc1ccccc1 (stereo unspecified)
inactive: [1] -17.2% | [2] -12.2% | [3] -11.8% | [4] 19.8% | [5] -8.55% | [6] -21.4%

c1ccc(SCN(CSc2ccccc2)c2ccccc2)cc1
inactive: [1] -1.35% | [2] 26.9% | [3] 13.8% | [4] 66.8% | [5] 22.1% | [6] 14.8%

CCCCC(SC(CC)(CC)C(N)=O)C(N)=O (stereo unspecified)
inactive: [1] 8% | [2] -6.5% | [3] 6.55% | [4] -28.9% | [5] 8.7% | [6] -5.6%

CCCCCCCCCCCCCCCCCCCCCC(=O)O
inactive: [1] -16.1% | [2] -21.4% | [3] -21.1% | [4] -28.3% | [5] -2.15% | [6] -18.1%

CCOC(=O)N(c1ccccc1)c1ccccc1
inactive: [1] -11.3% | [2] -18.8% | [3] 18.7% | [4] 5.65% | [5] 5% | [6] 15.2%

CC(C)(C)C1=NNC(c2ccccc2)C1 (stereo unspecified)
inactive: [1] 5.25% | [2] -3.75% | [3] -14.7% | [4] 5.5% | [5] -1.25% | [6] 12.6%

CCCC1CCN(c2ccc([N+](=O)[O-])cc2[N+](=O)[O-])CC1
inactive: [1] 1.75% | [2] -4.75% | [3] 9.65% | [4] -19.2% | [5] 38.2% | [6] -1.15%

Cc1ccc(Nc2nc(C)c(C(=O)C/C(=N/NC(N)=S)C(=O)Nc3cc(Cl)cc(Cl)c3)s2)cc1
inactive: [1] -13.3% | [2] -13.1% | [3] 15.6% | [4] 22.1% | [5] -13.4% | [6] -27.8%

COC1(OC)CC(CCl)OC1(OC)OC (stereo unspecified)
inactive: [1] -2.45% | [2] 0.25% | [3] 12.7% | [4] 1.55% | [5] 3.15% | [6] -4.5%

N#CCC1C2CC3C(C2=O)C13 (stereo unspecified)
inactive: [1] -0.6% | [2] 5.85% | [3] -2.2% | [4] 22.4% | [5] 4.65% | [6] -39.8%

COc1cc(C)c(N)cc1N
inactive: [1] -2.7% | [2] -16.9% | [3] 11.3% | [4] -14% | [5] -1% | [6] 15.7%

COc1ccc(COc2ccc([N+](=O)[O-])cc2)cc1
inactive: [1] -12.2% | [2] 5% | [3] -4.45% | [4] -9% | [5] -13.9% | [6] -2.25%

COc1cc(C2c3cc4c(cc3OC(O)C2C)OCO4)cc(OC)c1OC (stereo unspecified)
inactive: [1] -11.9% | [2] 4.85% | [3] 11.7% | [4] -46.6% | [5] 16.1% | [6] -4.15%

CC1=Nc2cc(C)c(C)cc2N2C1=CC1=C(C(=O)c3cc4ccccc4cc3C1=O)C2C (stereo unspecified)
inactive: [1] 16% | [2] 9.8% | [3] 16.2% | [4] 23.1% | [5] -3.85% | [6] 23.6%

O=C(C[n+]1ccccc1)NNC(=O)/C(=C/c1ccc2c(c1)OCO2)NC(=O)c1ccccc1
inactive: [1] -5.95% | [2] 3.4% | [3] -13.7% | [4] 21.3% | [5] -3.95% | [6] 10.1%

CC(C)c1nnc(NC(=O)CSC(=S)N2CCOCC2)s1
inactive: [1] -23.9% | [2] -18.1% | [3] -5.95% | [4] -51.9% | [5] -16.6% | [6] -2.25%

C[N+](C)([O-])Cc1ccccc1
inactive: [1] -12.9% | [2] -27.4% | [3] -19.4% | [4] -0.8% | [5] -5.2% | [6] -16.9%

Nc1cc2c(cc1Br)-c1cc(Cl)c(Cl)cc1C2=O
inactive: [1] -5.75% | [2] -13.8% | [3] -7.15% | [4] -23.1% | [5] -2.1% | [6] -11.5%

CCCCCCC(C)CC(=O)O (stereo unspecified)
inactive: [1] -4.7% | [2] -3.85% | [3] 0% | [4] -59% | [5] -7.2% | [6] -21%
